The record followed here is PubChem BioAssay.

The target in one assay is Albumin (Bos taurus) (UniProt P02769). Description: compounds binding labelled BSA control protein – biochemical, small-molecule microarray, Alexa647 label, 635/667 nm fluorescence, artefact control for SMM control protein annotation, profiling panel (AID 1118).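 Further: score merges 667 nm emission intensity and signal-to-noise per printed compound spot.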 The conditions noted are these: BSA-A647 binding, fluorescence 635 nm, higher = more signal.
Assay [1] is described as follows: probe aXIP binding to arrayed compounds – biochemical, NeuroSMM set, 635/667 nm fluorescence, primary screen (AID 1119).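 Further: probe is the protein aXip251-270 applied at 1 µg/mL to compound-printed slides; binding of probe to printed compounds measured as 667 nm fluorescence plus signal to noise.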 The following applies: small-molecule microarray, higher = more signal, called active from +8 up or from −8 down.
The nature of assay [2]: probe aNOTCH3 binding on compound microarray – biochemical, small-molecule microarray, 635/667 nm fluorescence, primary screen (AID 1120).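 Further: probe is a biotin-tagged antibody raised against NOTCH3 rather than NOTCH3 protein; score merges spot fluorescence near 667 nm with spot signal to noise.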 The following applies: higher = more signal.
Assay [3] can be described thus: probe aNOTCH2 binding on compound microarray – biochemical, small-molecule microarray, 635/667 nm fluorescence, primary screen (AID 1121).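 Further: score merges feature fluorescence read at 667 nm with its signal to noise.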 The conditions noted are these: higher = more signal.
Assay [4] has as its target Carbonic anhydrase 2 (Homo sapiens) (UniProt P00918). The assay is described as follows: compounds binding carbonic anhydrase 2 – biochemical, small-molecule microarray, Alexa647-labelled CAII, profiling panel (AID 1122). The following applies: CAII-A647 binding fluorescence, higher = more signal.
A short description of assay [5]: COS7 lysate on small-molecule microarray, probe aHis, 635 nm (AID 1123).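 Further: z-score combines 667nm fluorescence intensity with signal-to-noise per printed compound spot.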 The conditions noted are these: COS7 cell lysate, fluorescence, higher = more signal.
Assay [6] is described as follows: probe aLAP1 signal on lysate-treated microarray – cell lysate, small-molecule microarray, COS7 lysate, primary screen (AID 1124).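 Further: lysate comes from COS7 cells expressing LAP1 and is applied at 0.3 µg/mL; score merges spot fluorescence near 667 nm with signal-to-noise over triplicate slides.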 The conditions noted are these: probe aLAP1, fluorescence, higher = more signal.
A further assay deals with Sam68 (KHDRBS1). Description: compounds binding KHDRBS1 protein – biochemical, small-molecule microarray, 635 nm fluorescence, primary screen (AID 1125).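 Further: score merges 667 nm channel intensity with signal to noise over triplicate slides.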 The following applies: higher = more signal.
Assay [7] deals with Chordin-like protein 2 (CHRDL2). Description: compounds binding chordin-like 2 – biochemical, small-molecule microarray, 635 nm fluorescence, primary screen (AID 1126).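 Further: printed compound slides probed with Chrdl2 protein at 4 µg/mL for 1 h at 4 C; score merges 667 nm emission intensity with signal to noise over three replicate slides.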 The conditions noted are these: fluorescence 635 nm, higher = more signal.
In assay [8] the target is Concanavalin-A (Canavalia ensiformis) (UniProt P02866). Description: compounds binding concanavalin A lectin – biochemical, small-molecule microarray, Alexa647 label, 635 nm, artefact control for SMM control protein annotation, primary screen (AID 1127).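 Further: z combines 667 nm emission intensity with signal-to-noise across three replicate slides.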 The conditions noted are these: ConA-A647 binding fluorescence, higher = more signal.
A short description of assay [9]: compounds binding Alexa647 anti-His antibody – biochemical, small-molecule microarray, 635 nm fluorescence, artefact control for SMM control protein annotation, primary screen (AID 1128).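 Further: score merges feature fluorescence with signal-to-noise for each printed compound spot.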 The conditions noted are these: higher = more signal.
For assay [10], the system named is Human papillomavirus type 1a E7 protein (residues 1-88). The assay is described as follows: HPV1a E7 small-molecule binders, primary screen, biochemical, small-molecule microarray, residues 1-88, 635 nm (AID 1129). The following applies: small-molecule microarray binding, fluorescence 635 nm; higher = more signal.
For assay [11], the target named is Focal adhesion kinase 1 (Homo sapiens) (UniProt Q05397). The assay is described as follows: PTK2 protein binding on printed compound slides – biochemical, small-molecule microarray, 635/667 nm fluorescence, BSA, DTT, primary screen (AID 1130).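 Further: composite of spot emission at 667 nm and signal to noise over triplicate slides.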 The conditions noted are these: 635 nm fluorescence, higher = more signal.
Assay [12] relates to Fibrinogen (Alexa647-labelled). The assay is described as follows: Alexa647-fibrinogen binding to printed small molecules – biochemical, small-molecule microarray, 635/667 nm fluorescence, artefact control for SMM control-protein annotation, profiling panel (AID 1131).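 Further: z-score merges 667 nm fluorescence with per-spot signal-to-noise over triplicate slides.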 The following applies: fibrinogen-A647 binding fluorescence, higher = more signal.
Assay [13] has as its target Follistatin (Homo sapiens) (UniProt P19883). The assay is described as follows: FST protein binding to printed compounds – biochemical, small-molecule microarray, 635/667 nm fluorescence, primary screen (AID 1132). The conditions noted are these: 635 nm fluorescence, higher = more signal.
Assay [14] has as its target Fibroblast growth factor 2 (Homo sapiens) (UniProt P09038). Description: basic fibroblast growth factor binding to printed compounds – biochemical, small-molecule microarray, 635/667 nm fluorescence, primary screen (AID 1133). The following applies: FGF2, fluorescence 635/667, higher = more signal.
Assay [15] is described as follows: JC-1 mitochondrial potential readout, lung cancer cells – cell-based, A549, JC-1 fluorescence, basal, 24 h, 100 nL, profiling panel (AID 1138).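 Further: A549 lung adenocarcinoma cells under basal conditions with no added stimulus; test concentration not given here.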 The following applies: higher = more signal.
The subject of the next assay is Lefty1. The assay is described as follows: Lefty1 protein binding to printed compounds – biochemical, small-molecule microarray, 635/667 nm fluorescence, primary screen (AID 1139). The conditions noted are these: fluorescence 635/667, higher = more signal.
The test system of assay [16] is wheat germ agglutinin (Triticum aestivum), Alexa647-labelled. The assay is described as follows: Alexa647-WGA lectin binding to printed small molecules – biochemical, small-molecule microarray, 635/667 nm fluorescence, artefact control for SMM control-protein annotation, profiling panel (AID 1140).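 Further: score merges 667 nm feature emission with signal to noise over triplicate slides.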 The conditions noted are these: WGA-A647 binding, 635 nm fluorescence, higher = more signal.

Assay [17] has as its target Luciferin 4-monooxygenase (Photinus pyralis) (UniProt P08659). The assay is described as follows: inhibition of purified Photinus pyralis luciferase – biochemical, luminescence, purified enzyme, 2006 set, primary screen (AID 1141).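 Further: cell-free assay with purified firefly luciferase at 100 ng per well in PBS; test concentration not given here.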 The conditions noted are these: purified firefly luciferase, SteadyGlo luminescence, 30 min; higher = more signal, called active from +8 up or from −8 down.

The source made the active and inactive calls.

Sequence of Fibroblast growth factor 2 (Homo sapiens) (P09038 whole entry, looked up): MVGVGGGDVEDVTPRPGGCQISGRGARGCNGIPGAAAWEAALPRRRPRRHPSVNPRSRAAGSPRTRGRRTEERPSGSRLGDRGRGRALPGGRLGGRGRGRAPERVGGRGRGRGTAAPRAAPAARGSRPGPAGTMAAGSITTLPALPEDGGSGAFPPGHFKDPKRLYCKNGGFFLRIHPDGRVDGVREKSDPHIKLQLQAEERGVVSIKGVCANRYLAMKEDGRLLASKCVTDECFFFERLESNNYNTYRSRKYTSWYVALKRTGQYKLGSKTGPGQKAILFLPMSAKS
Sequence of Focal adhesion kinase 1 (Homo sapiens) (Q05397 whole entry, looked up): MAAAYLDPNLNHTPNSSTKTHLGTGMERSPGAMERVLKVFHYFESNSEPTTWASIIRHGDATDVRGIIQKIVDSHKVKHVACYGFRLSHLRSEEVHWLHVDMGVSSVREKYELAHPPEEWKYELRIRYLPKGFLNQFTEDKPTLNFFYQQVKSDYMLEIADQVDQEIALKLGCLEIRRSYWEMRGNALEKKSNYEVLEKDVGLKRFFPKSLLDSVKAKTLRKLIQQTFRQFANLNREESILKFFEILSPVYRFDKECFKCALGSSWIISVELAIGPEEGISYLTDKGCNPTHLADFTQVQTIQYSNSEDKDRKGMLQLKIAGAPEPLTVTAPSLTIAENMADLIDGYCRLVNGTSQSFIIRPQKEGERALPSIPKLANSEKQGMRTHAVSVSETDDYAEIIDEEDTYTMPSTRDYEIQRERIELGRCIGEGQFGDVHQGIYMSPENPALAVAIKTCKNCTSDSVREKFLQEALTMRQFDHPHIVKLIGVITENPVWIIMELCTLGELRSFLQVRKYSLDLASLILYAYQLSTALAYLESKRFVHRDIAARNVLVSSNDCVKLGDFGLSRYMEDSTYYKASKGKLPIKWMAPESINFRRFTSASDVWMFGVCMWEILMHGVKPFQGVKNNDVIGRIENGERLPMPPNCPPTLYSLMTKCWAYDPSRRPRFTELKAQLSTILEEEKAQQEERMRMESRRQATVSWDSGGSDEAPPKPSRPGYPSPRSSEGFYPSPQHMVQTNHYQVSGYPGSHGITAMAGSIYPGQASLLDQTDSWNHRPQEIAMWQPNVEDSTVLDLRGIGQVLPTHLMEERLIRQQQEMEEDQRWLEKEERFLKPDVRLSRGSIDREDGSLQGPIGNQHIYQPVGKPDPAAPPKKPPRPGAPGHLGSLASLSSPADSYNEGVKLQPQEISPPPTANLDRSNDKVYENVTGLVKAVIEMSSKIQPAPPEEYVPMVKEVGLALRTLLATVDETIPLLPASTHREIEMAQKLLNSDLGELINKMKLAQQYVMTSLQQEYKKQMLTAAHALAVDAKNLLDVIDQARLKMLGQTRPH
Sequence of Albumin (Bos taurus) (P02769 whole entry, looked up): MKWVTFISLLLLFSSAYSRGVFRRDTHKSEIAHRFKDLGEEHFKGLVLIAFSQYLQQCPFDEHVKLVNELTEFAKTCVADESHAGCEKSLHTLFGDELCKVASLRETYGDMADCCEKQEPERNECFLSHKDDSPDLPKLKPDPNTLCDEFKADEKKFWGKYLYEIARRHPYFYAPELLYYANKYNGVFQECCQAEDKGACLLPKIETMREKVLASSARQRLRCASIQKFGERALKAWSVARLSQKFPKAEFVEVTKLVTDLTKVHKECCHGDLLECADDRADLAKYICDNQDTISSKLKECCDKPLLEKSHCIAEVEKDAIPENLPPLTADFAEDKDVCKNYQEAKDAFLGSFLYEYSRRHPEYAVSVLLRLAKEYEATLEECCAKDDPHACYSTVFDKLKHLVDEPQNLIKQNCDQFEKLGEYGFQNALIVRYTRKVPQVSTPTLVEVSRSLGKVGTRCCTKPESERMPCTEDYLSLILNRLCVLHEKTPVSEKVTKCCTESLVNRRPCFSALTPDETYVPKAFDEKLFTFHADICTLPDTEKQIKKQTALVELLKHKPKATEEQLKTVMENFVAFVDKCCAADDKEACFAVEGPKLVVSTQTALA
Sequence of Concanavalin-A (Canavalia ensiformis) (P02866 whole entry, looked up): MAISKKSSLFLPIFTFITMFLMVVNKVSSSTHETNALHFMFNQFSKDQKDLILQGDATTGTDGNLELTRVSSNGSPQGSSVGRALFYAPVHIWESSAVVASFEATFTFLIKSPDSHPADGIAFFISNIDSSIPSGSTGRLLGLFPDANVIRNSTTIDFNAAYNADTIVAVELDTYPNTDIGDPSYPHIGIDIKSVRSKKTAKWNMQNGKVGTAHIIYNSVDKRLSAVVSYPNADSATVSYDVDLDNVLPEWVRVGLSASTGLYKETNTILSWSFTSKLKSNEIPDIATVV
Sequence of Follistatin (Homo sapiens) (P19883 whole entry, looked up): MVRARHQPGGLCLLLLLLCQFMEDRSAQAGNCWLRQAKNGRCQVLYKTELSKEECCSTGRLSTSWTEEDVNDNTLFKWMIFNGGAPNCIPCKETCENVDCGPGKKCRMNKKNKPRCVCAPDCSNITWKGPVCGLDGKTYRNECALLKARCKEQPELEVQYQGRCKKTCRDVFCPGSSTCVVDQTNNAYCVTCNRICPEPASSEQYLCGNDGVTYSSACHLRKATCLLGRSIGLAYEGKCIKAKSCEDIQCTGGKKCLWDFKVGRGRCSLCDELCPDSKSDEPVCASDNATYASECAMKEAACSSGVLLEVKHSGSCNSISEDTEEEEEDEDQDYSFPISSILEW
Sequence of Luciferin 4-monooxygenase (Photinus pyralis) (P08659 whole entry, looked up): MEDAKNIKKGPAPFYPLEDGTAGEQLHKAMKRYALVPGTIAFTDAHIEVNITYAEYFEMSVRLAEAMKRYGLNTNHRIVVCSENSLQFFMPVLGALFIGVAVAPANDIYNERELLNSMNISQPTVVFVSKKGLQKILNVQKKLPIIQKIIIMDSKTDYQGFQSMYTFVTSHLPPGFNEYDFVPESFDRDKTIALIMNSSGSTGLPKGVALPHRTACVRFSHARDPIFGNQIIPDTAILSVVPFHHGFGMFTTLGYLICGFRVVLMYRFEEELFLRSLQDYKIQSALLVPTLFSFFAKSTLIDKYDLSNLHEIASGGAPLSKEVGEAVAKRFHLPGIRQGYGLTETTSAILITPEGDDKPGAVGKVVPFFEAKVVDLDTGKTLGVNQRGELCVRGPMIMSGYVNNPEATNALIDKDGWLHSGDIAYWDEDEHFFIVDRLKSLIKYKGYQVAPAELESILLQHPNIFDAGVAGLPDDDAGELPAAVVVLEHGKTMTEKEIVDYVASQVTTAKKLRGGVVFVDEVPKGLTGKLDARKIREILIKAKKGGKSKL

With `CCOC(=O)C1=CC[C@@H](c2ccccc2)N(S(=O)(=O)c2ccc(C)cc2)[C@H]1c1ccc(C#N)cc1`, the composite z-score with Albumin (Bos taurus) was 0.801; in assay [2], 0.116; in [3] it was -0.0158; in [4], 0.356; in [5], 1.56; in assay [6], 0.791. The composite z-score in the assay on Sam68 (KHDRBS1) is 1.33; in assay [7], -1.25; in [8], 1.12; in [9], 1; in assay [10], 1.19; in assay [11], 0.456. Also, the composite z-score in [12] was 0.931; in assay [13], -0.0375; in assay [14], -0.732; with Lefty1, -0.507; in [16] it was 1.23. The composite Z-score in [1] is 0.662 (inactive). Moreover, the values for the z-score in assay [15] and in [17] were 2.11 and 1.23 (inactive), respectively.

As to `O=C1OCC=C[C@H]2OC34C=CCN(c5ccc(Cl)cc5)C(=O)[C@H]3N(CCCO)C(=O)[C@@H]4[C@@H]12` (stereo not given in full), the composite z-score with Albumin (Bos taurus) was -1.3; in [2] it was -0.254; in assay [3], -0.164; in assay [4], 0.96; in assay [5] it was 0.446; in [6] it was -0.0727. Besides, the composite z-score is -0.819 in the assay on Sam68 (KHDRBS1); -1.6 in assay [7]; -0.927 in assay [8]; -0.562 in assay [9]; -0.799 in assay [10]; 0.29 in assay [11]. In addition, the composite z-score in [12] is -1.02; in assay [13], -0.706; in assay [14] it was -0.708; in the assay with Lefty1, -0.672; in [16], -0.748. In addition, the composite Z-score in [1] was -0.265 (inactive). In addition, the z-score in assay [15] is -0.353; in [17], -0.429 (inactive).

As for `COc1cc(CO)cc(I)c1O[C@H]1C=C(C(=O)NCCO)C[C@@H](N(CCc2cccc(F)c2)C(=O)CCC2CCCC2)[C@@H]1O`, the composite z-score is -0.526 in the assay with Albumin (Bos taurus); 0.13 in [2]; -0.0596 in [3]; 0.117 in [4]; 1.29 in assay [5]; 1.88 in assay [6]. Besides, the composite z-score was found to be 1.3 in the assay on Sam68 (KHDRBS1); 1.32 in assay [7]; 0.444 in assay [8]; 2.62 in assay [9]; 1.19 in assay [10]; 0.218 in assay [11]. For the same compound, the composite z-score in assay [12] amounted to 0.819; in [13] it was 1.46; in assay [14], 1.76; in the assay with Lefty1 it was 1.49; in assay [16], 0.524. The composite Z-score in assay [1] was 0.687 (inactive). Also, the figures for the z-score in [15] and in [17] were -0.172 and 1.38 (inactive), respectively.

As to `COc1ccc([Si](C)(C)[C@@H]2[C@@H](CC(=O)N3Cc4ccccc4C[C@H]3CO)O[C@]3(C(=O)N(Cc4cccc(N5C(=O)COc6ccccc65)c4)c4ccccc43)[C@H]2C)cc1`, the composite z-score with Albumin (Bos taurus) was 0.566; in assay [2], 0.0905; in assay [3], -0.177; in [4], 0.423; in [5] it was 0.629; in assay [6] it was 0.344. The composite z-score in the assay with Sam68 (KHDRBS1) turned out to be 1.07; in assay [7], 0.692; in assay [8], 1.11; in assay [9] it was 1.16; in [10] it was 1; in assay [11] it was 0.261. The composite z-score was 0.269 in assay [12]; 1.26 in [13]; 1.76 in [14]; 1.25 in the assay on Lefty1; 0.0948 in [16]. The composite Z-score in [1] was 1.33 (inactive). For the same compound, the values for the z-score in assay [15] and in [17] were -0.0295 and -0.438 (inactive), respectively.

`CN1C(=O)C2C=CC(C(O)c3ccccc3)N(NC(=O)OC(C)(C)C)C2C1=O` (stereo not given): the composite z-score with Albumin (Bos taurus) was 0.959; in assay [2], 0.245; in [3] it was -0.0722; in assay [4], 0.722; in assay [5] it was 2.05; in assay [6], 0.23. Also, the composite z-score was 1.01 in the assay on Sam68 (KHDRBS1); -0.33 in assay [7]; 0.442 in assay [8]; 0.884 in [9]; 1.12 in assay [10]; 0.164 in assay [11]. Moreover, the composite z-score in assay [12] was 0.513; in assay [13], -0.0714; in [14] it was -0.27; in the assay with Lefty1, -0.525; in assay [16], 1.05. In assay [1], the composite Z-score was 0.0333 (inactive). Further, the z-score in assay [15] was -0.165; in assay [17], 0.22 (inactive).

As to `CCCC[C@H]1OB(O)C[C@H]2C1=C(C)Cn1c(=O)n(-c3ccccc3)c(=O)n12`, the composite z-score was 0.242 with Albumin (Bos taurus); -0.236 in assay [2]; -0.177 in [3]; -0.159 in assay [4]; 0.549 in assay [5]; 0.144 in assay [6]. For the same compound, the composite z-score is 0.401 in the assay with Sam68 (KHDRBS1); 0.77 in assay [7]; 0.0577 in assay [8]; 0.247 in [9]; 0.299 in [10]; -0.144 in assay [11]. The composite z-score in assay [12] was -0.0265; in assay [13], 0.415; in [14], 0.321; in the assay with Lefty1, 0.493; in assay [16], 0.0939. In assay [1], the composite Z-score is -0.426 (inactive). Further, the z-score is -0.281 in assay [15] and 0.169 (inactive) in [17].
